In PubChem BioAssay (NCATS):
Results filed as inconclusive are left out. Active and inactive are the calls of the source. Unless noted, calls follow the shape of the dose curve; as a rule, active = well fitted curve in either direction with a large enough effect (not every such curve was filed as active); inconclusive = small, poorly fitted or top-dose-only effect, or another doubt; inactive = flat fitted curve, though single readings scatter.

Assays:
[1] = biological target: Lysosomal acid glucosylceramidase (Homo sapiens) (UniProt P04062); experiment: Glucocerebrosidase-p2 (AID 348; in the data active = potency below about 10 µM; also: potency is read from the fitted curve at half-maximal effect); conditions: purified GBA, blue fluorogenic substrate, 40 min
Chain of Lysosomal acid glucosylceramidase (Homo sapiens) (P04062 whole entry, looked up): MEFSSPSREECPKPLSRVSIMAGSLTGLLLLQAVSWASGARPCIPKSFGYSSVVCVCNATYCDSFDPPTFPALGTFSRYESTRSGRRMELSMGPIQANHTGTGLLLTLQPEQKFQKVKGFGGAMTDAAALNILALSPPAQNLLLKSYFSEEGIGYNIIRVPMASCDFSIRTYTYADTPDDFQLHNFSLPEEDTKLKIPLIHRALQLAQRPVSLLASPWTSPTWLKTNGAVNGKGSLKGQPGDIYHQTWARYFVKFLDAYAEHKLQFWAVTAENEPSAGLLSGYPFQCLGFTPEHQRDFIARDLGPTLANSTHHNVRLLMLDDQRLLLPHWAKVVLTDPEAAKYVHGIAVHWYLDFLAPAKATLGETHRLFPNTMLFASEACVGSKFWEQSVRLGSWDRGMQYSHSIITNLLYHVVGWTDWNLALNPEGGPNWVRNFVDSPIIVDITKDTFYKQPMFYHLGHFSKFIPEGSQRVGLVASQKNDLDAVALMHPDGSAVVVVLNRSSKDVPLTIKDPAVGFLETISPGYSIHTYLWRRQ
In short: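 Normal human glucocerebrosidase (0.2 nM) with blue fluorogenic substrate (80 uM final) in citrate/phosphate pH 5.9 with 10mM sodium taurocholate, 0.01% tween-20; 40 min RT, NaOH/glycine stop; fluorescence Ex 365/Em 440; AC50 from a titration from 0.6 nM upwards.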

[2] = AP1 Signaling Pathway (AID 357); conditions: ME-180 AP-1-bla reporter, EGF-induced, beta-lactamase ratio, 5 h; at 7.69 µM (top of the series) unless noted;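 also: ME-180 reporter cells stimulated with EGF at its EC50 level; % is scaled to controls: 0 for no effect and ±100 for the full control effect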
In short: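 Beta-lactamase reporter under AP-1 response element, ME-180 background. Stimulus: EC50 EGF. Compound exposure 5 h, 37 °C. Detection: CCF4, 2.5 h RT, 460/530 nm. Values: AC50 from titration.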

[3] = biological target: Cytochrome P450 1A2 (Homo sapiens) (UniProt P05177); experiment: p450-cyp1a2 (AID 410; calls by dose curve; also: potency is read from the fitted curve at half-maximal effect;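 as to activity change, negative = inhibition: -100% = full effect of reference inhibitor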); conditions: recombinant CYP1A2, luciferin-ME demethylation, luminescence; series mostly up to 11.4 µM
Chain of Cytochrome P450 1A2 (Homo sapiens) (P05177 whole entry, looked up): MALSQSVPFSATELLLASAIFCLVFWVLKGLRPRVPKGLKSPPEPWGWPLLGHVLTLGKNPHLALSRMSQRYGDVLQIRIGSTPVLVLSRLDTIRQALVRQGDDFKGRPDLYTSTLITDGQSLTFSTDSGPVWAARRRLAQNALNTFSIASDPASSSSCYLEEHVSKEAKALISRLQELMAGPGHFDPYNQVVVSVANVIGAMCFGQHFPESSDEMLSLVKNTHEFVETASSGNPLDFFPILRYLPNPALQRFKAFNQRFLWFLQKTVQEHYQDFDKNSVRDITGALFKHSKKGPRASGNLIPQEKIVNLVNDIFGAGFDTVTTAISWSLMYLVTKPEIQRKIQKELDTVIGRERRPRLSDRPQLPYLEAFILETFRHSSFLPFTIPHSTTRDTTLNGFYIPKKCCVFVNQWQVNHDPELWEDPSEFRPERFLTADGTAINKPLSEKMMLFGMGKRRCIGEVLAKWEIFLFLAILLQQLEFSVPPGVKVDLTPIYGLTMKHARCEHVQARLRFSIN
In short: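 Luminescent demethylation readout: Luciferin-ME (100uM, equal to Km) turned over by 20nM CYP1A2 for 60 min at room temperature after NADPH regeneration addition, following 10 min compound preincubation. Normalization used 57 uM furafylline as full inhibition.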

[4] = NFAT Signaling Pathway (AID 444); conditions: Jurkat NFAT-bla M1, carbachol, beta-lactamase ratio, 5 h; at 7.69 µM (top of the series) unless noted;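 also: carbachol stimulus at about its EC50 of 1 µM final; % is scaled to controls: 0 for no effect and ±100 for the full control effect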
In short: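 Jurkat cells with NFAT-driven β-lactamase reporter and co-expressed M1 receptor, stimulated with carbachol (final 1 uM, ~EC50), compound titration, 5 h at 37 °C. CCF4 loaded 1 h at RT; 460/530 nm ratio gave %activity and AC50.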

[5] = Stat Signaling Pathway (AID 446); conditions: ME-180 SIE beta-lactamase reporter, IL-6 stimulated, 5 h; at 7.69 µM (top of the series) unless noted;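 also: ME-180 cervical cancer cells given 40 pM IL-6 alongside compound; SIE-controlled beta-lactamase reporter measured as 460/530 nm FRET emission ratio; % is scaled to controls: 0 for no effect and ±100 for the full control effect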
In short: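 Overnight-plated ME-180 cells bearing a STAT Inducible Element beta-lactamase reporter; 5 h co-exposure to compound and 40 pM IL-6; values normalized to 300 pM IL-6 and 125 nM JAK inhibitor controls.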

[6] = biological target: Glucocorticoid receptor (Homo sapiens) (UniProt P04150); experiment: GR-GFP Redistribution (AID 450;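 active = compounds whose dose series gives a full or clear partial fitted curve of increased nuclear translocation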; also: potency is read from the fitted curve at half-maximal effect); conditions: U2OS GR-GFP nuclear translocation, laser cytometry, 2 h
Chain of Glucocorticoid receptor (Homo sapiens) (P04150 whole entry, looked up, the tested form may be a part): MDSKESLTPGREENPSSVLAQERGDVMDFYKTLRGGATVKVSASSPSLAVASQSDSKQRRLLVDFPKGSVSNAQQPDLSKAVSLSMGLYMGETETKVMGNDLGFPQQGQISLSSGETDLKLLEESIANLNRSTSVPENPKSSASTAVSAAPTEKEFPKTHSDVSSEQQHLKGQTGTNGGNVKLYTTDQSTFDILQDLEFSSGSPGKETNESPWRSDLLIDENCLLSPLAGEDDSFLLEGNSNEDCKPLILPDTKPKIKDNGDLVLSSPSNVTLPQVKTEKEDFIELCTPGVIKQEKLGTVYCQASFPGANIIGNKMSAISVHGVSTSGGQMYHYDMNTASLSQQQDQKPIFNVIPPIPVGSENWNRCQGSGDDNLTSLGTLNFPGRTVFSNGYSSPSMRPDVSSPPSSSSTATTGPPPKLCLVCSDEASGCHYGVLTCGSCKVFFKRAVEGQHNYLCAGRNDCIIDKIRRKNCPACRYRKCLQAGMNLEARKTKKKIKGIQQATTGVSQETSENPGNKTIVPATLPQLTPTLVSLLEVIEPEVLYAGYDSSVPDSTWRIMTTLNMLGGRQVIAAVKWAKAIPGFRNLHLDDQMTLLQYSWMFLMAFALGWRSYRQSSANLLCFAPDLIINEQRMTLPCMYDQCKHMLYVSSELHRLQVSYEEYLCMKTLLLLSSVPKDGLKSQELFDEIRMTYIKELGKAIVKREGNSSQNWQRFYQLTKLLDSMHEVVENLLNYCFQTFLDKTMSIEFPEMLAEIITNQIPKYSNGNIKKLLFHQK

[7] = biological target: Glucocorticoid receptor (Homo sapiens) (UniProt P04150); experiment: GR-EFC Redistribution (AID 451; calls by dose curve; also: potency is read from the fitted curve at half-maximal effect); conditions: CHO-K1 GR-EFC translocation, beta-gal luminescence, 2 h
In short: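 CHO-K1 cells expressing nuclear EA and GR-ED fragments of b-gal; compounds titrated up to 46 uM final, 2 h at 37 C. GR nuclear translocation read as complemented b-gal luminescence after 1 h RT detection.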

[8] = biological target: Mitogen-activated protein kinase 10 (Mus musculus) (UniProt Q61831); experiment: JNK3 AlphaScreen Assay (AID 530); conditions: JNK3 lysate, c-Jun phosphorylation; series mostly up to 11.4 µM;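 also: kinase came from lysate of stimulated human HepG2 cells; signal reports phosphorylation of biotinylated GST-cJun 1-79 at Ser73 with 10 µM ATP; % is scaled to controls: 0 for no effect and ±100 for the full control effect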
In short: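 Activity was read by AlphaScreen after JNK3-containing HepG2 lysate (cytokine pre-activated) phosphorylated biotinylated GST-cJun with 10 uM ATP at room temperature. Phospho-Ser73 cJun antibody with Protein-A acceptor beads provided detection.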

[9] = biological target: 3',5'-cyclic-AMP phosphodiesterase 4B (Homo sapiens) (UniProt Q07343); experiment: qHTS Assay for Inhibitors of PDE-IV (AID 607; active = well fitted activation curve with a large enough effect in the main read-out, with a control signal flat, not every such curve was filed as active; also: % of control where 0% means no effect); conditions: HEK293 ACTOne CNG channel cells, membrane potential fluorescence; series mostly up to 22.9 µM
Chain of 3',5'-cyclic-AMP phosphodiesterase 4B (Homo sapiens) (Q07343 whole entry, looked up): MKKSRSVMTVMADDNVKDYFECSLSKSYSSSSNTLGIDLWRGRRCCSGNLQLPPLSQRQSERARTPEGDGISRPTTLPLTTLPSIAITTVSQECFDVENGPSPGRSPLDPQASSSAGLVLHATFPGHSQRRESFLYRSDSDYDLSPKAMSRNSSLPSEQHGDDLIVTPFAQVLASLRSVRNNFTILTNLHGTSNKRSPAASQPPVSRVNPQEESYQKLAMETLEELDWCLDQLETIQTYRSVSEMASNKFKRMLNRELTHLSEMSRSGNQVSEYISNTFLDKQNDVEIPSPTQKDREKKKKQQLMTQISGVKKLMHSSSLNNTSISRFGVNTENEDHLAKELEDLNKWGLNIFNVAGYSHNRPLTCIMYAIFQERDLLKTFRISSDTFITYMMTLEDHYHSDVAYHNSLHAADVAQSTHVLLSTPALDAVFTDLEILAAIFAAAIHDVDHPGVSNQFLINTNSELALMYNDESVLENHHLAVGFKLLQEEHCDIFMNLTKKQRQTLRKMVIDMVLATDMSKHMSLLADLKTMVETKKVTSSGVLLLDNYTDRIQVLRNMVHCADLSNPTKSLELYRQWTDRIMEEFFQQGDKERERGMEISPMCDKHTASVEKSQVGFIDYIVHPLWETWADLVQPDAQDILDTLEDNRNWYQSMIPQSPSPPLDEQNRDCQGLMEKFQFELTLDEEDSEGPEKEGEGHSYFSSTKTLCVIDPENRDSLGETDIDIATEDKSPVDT
In short: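 Live HEK293 cells with a modified cyclic nucleotide-gated (CNG) channel report intracellular cAMP via membrane-potential dye fluorescence (ex 535/em 590 nm). Endogenous PDE-IV was targeted. Compounds were tested at up to 22.9 uM final; RO 20-1724 100 uM served as control.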

[10] = biological target: Cytochrome P450 2C19 (Homo sapiens) (UniProt P33261); experiment: qHTS Assay for Inhibitors and Substrates of Cytochrome P450 2C19 (AID 899; active = well fitted inhibition curve with a large enough effect; also: nearly all actives have a fitted effect of over 60% in size; also: potency is read from the fitted curve at half-maximal effect); conditions: recombinant CYP2C19, luciferin-H EGE luminescence; series mostly up to 11.4 µM
Chain of Cytochrome P450 2C19 (Homo sapiens) (P33261 whole entry, looked up): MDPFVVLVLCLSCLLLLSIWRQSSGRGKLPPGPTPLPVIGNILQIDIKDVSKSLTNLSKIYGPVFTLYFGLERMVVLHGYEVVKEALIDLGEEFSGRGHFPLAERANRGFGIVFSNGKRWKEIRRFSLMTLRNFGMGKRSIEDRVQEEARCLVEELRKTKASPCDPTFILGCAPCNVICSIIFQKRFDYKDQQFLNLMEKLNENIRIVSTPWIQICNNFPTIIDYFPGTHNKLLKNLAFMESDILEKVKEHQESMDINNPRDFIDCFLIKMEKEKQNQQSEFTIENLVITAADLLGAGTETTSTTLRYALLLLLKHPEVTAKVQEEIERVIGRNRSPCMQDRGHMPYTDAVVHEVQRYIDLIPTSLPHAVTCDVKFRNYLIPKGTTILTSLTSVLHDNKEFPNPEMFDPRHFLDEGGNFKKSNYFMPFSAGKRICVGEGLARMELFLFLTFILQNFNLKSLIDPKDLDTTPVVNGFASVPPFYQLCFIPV
In short: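 Signal comes from luciferase acting on luciferin released by CYP2C19-mediated hydroxylation of Luciferin-H EGE, 10uM (KM). Assay mix: 5nM enzyme, 50mM KPO4; 60 min at 37C with NADPH regeneration. Data normalized against 57uM ketoconazole.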

[11] = qHTS Assay for Identification of Small Molecule Agonists for Hypoxia Response Element Signaling Pathway (AID 914; active = well fitted activation curve with a large enough effect in the signal ratio, with a control signal flat, not every such curve was filed as active; the % refers to the signal ratio; also: % of control where 0% means no effect); conditions: ME-180 (cervical carcinoma) HRE-bla reporter, beta-lactamase ratio, CoCl2, 17 h; activation: hits give high values
In short: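 AC50 values come from titration-series %Activity, taken as the 460/530nm ratio of CCF4 fluorescence (excitation 405nm). CellSensor HRE-bla ME-180 cells were treated 17 hours at 37 C with compound plus an EC50 level of CoCl2.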

N#CC(C#N)=CNCCN1CCN(C=C(C#N)C#N)CC1
inactive: Potency [1] > 11.4 µM | activity change, negative = inhibition [2] 2.96% | activity change, negative = inhibition [3] -15.5% [at 2.29 µM] | activity change, negative = inhibition [4] 2.39% | activity, negative = inhibition [5] 3.44% | Potency [6] > 46 µM | Potency [7] > 9.22 µM | Potency [8] | Potency [9] | Potency [10]

Clc1nc(NCCc2ccccc2)c2ncn(-c3ccccc3)c2n1
active: Potency [3] 0.501 µM | Potency [10] 0.501 µM
inactive: Potency [1] > 11.4 µM | activity change, negative = inhibition [2] -9.15% | activity change, negative = inhibition [4] -0.663% | activity, negative = inhibition [5] -22.9% | Potency [6] > 46 µM | Potency [7] > 9.22 µM | Potency [8] | Potency [9]

CN(C)c1ccc(C(=C2C=CC(=[N+](C)C)C=C2)c2c(O)c(S(=O)(=O)O)cc3cc(S(=O)(=O)O)ccc23)cc1
active: Potency [3] 3.98 µM
inactive: Potency [1] > 11.4 µM | activity change, negative = inhibition [2] 3.1% | activity change, negative = inhibition [4] -12.3% | activity, negative = inhibition [5] 4.39% | Potency [6] > 46 µM | Potency [7] > 9.22 µM | Potency [8] | Potency [9] | Potency [10]

Nc1ccc(S(=O)(=O)NCc2nccs2)cc1
active: Potency [10] 0.0794 µM
inactive: Potency [1] > 11.4 µM | activity change, negative = inhibition [2] -6.48% | activity change, negative = inhibition [3] -10.5% [at 2.29 µM] | activity change, negative = inhibition [4] 7.98% | activity, negative = inhibition [5] -1.21% | Potency [6] > 46 µM | Potency [7] > 9.22 µM | Potency [8] | Potency [9]

C=CC[C@@H](C(=O)O)c1ccccc1
inactive: Potency [1] > 11.4 µM | activity change, negative = inhibition [2] 2.31% | Potency [3] | activity change, negative = inhibition [4] 9.16% | activity, negative = inhibition [5] 8.67% | Potency [6] > 46 µM | Potency [7] > 9.22 µM | Potency [8] | Potency [9] | Potency [10]

c1ccc2c(c1)c1ccccc1n2Cn1c2ccccc2c2ccccc21
active: Potency [3] 0.251 µM | Potency [10] 0.398 µM
inactive: Potency [1] > 11.4 µM | activity change, negative = inhibition [2] 10.8% | activity change, negative = inhibition [4] -5.02% | activity, negative = inhibition [5] 8.5% | Potency [6] > 46 µM | Potency [7] > 9.22 µM | Potency [8] | Potency [9]

Clc1ccccc1C(Nc1ncccn1)Nc1ncccn1
inactive: Potency [1] > 11.4 µM | activity change, negative = inhibition [2] 4.25% | Potency [3] | activity change, negative = inhibition [4] 3.12% | activity, negative = inhibition [5] 3.77% | Potency [6] > 46 µM | Potency [7] > 9.22 µM | Potency [8] | Potency [9] | Potency [10]

O=S(=O)(O)c1ccc(-c2nnc(-c3ccccn3)nc2-c2ccc(S(=O)(=O)O)o2)o1
inactive: Potency [1] > 11.4 µM | activity change, negative = inhibition [2] 4.23% | Potency [3] | activity change, negative = inhibition [4] 3.88% | activity, negative = inhibition [5] 2.53% | Potency [6] > 46 µM | Potency [7] > 9.22 µM | Potency [8] | Potency [9] | activation [11] 8.26%

O=[N+]([O-])c1cc(Cc2cc([N+](=O)[O-])c3cccnc3c2O)c(O)c2ncccc12
active: Potency [10] 2.51 µM
inactive: Potency [1] > 11.4 µM | activity change, negative = inhibition [2] 18.2% | activity change, negative = inhibition [3] -31.1% [at 2.29 µM] | activity change, negative = inhibition [4] -16.4% | activity, negative = inhibition [5] -1.87% | Potency [6] > 46 µM | Potency [7] > 9.22 µM | Potency [8] | Potency [9]

c1ccc2c(CSCc3cccc4ccccc34)cccc2c1
active: Potency [3] 3.98 µM | Potency [10] 0.126 µM
inactive: Potency [1] > 11.4 µM | activity change, negative = inhibition [2] 6.44% | activity change, negative = inhibition [4] -28.7% | activity, negative = inhibition [5] 17.1% | Potency [6] > 46 µM | Potency [7] > 9.22 µM | Potency [8] | Potency [9]

C[N+](C)(C)c1nc(N)nc2c1ncn2[C@H]1O[C@@H](CO)[C@@H](O)[C@H]1O
inactive: Potency [1] > 11.4 µM | activity change, negative = inhibition [2] 6.27% | activity change, negative = inhibition [3] -4.9% [at 2.29 µM] | activity change, negative = inhibition [4] 2.16% | activity, negative = inhibition [5] -3.17% | Potency [6] > 46 µM | Potency [7] > 9.22 µM | Potency [8] | Potency [9] | Potency [10]

COc1ccc2cc(C(=O)CCC(=O)O)ccc2c1
inactive: Potency [1] > 11.4 µM | activity change, negative = inhibition [2] 1.75% | activity change, negative = inhibition [4] 19.6% | activity, negative = inhibition [5] 6.44% | Potency [6] > 46 µM | Potency [7] > 9.22 µM | Potency [8] | Potency [9]
active: Potency [3] 0.794 µM | Potency [10] 2 µM

COc1ccc(NC(=S)Nc2ccccc2)cc1
active: Potency [3] 1.26 µM | Potency [10] 2 µM
inactive: Potency [1] > 11.4 µM | activity change, negative = inhibition [2] 0.508% | activity change, negative = inhibition [4] 6.45% | activity, negative = inhibition [5] 10.3% | Potency [6] > 46 µM | Potency [7] > 9.22 µM | Potency [8] | Potency [9] | activation [11] 8.18%

O=c1[nH]c(=S)c2[nH]c(=O)n(-c3ccccc3)c2[nH]1
inactive: Potency [1] > 11.4 µM | activity change, negative = inhibition [2] 12.1% | Potency [3] | activity change, negative = inhibition [4] 15.1% | activity, negative = inhibition [5] 8.32% | Potency [6] > 46 µM | Potency [7] > 9.22 µM | Potency [8] | Potency [9] | Potency [10]

COc1ccc2nc(NCN3C(=O)c4ccccc4C3=O)sc2c1
active: Potency [3] 3.98 µM | Potency [10] 2.51 µM
inactive: Potency [1] > 11.4 µM | activity change, negative = inhibition [2] 2.48% | activity change, negative = inhibition [4] -16% | activity, negative = inhibition [5] 10.9% | Potency [6] > 46 µM | Potency [7] > 9.22 µM | Potency [8] | Potency [9]
